# TGFb SMAD3 inh = TGF-b pathway inhibition | HepG2 CAGA-GFP TGF-b/SMAD3 reporter, GFP fluorescence, 18 h; TGF-beta stimulated, 500 pg/mL final | Potency, µM (titrated, usually from 46.1 µM), for inactives: at the highest dose activity, negative = inhibition, usual class: inhibitors | 410,000 compounds, 1.2% hits | AID 588855; further: potency means the concentration at half of the fitted maximal effect; on the % scale 0 is the no-effect control and ±100 the full control effect; nearly all actives have a fitted effect of over 65% in size
#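 Read-out: total well GFP (ex488/em500-530) summed from mean per-cell fluorescence. Cells: HEPG2 CAGA-GFP, 1% FBS DMEM, 18 h at 37 degrees C with 500 pg/mL final TGF-beta. Unstimulated wells served as the full-inhibition control; stimulated DMSO wells = 0%.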
# DT40 TDP1 CPT = DT40-hTDP1 cell growth loss with CPT. chicken DT40 Tdp1-/-;hTDP1 cells + 20 nM CPT, ATP luminescence, 48 h. Potency, µM (top dose mostly 46.2 µM), for the others: at the highest dose activity change, negative = growth inhibition, most hits filed as inhibitors. 420,000 compounds, 12% hits; further: potency means the concentration at half of the fitted maximal effect; on the % scale 0 is the no-effect control and ±100 the full control effect; nearly all actives have a fitted effect of over 55% in size
#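 Cell growth measured by CellTiter-Glo luminescence after a minimum 48 h, 37 C compound exposure with 20 nM CPT in Tdp1-knockout DT40 cells stably expressing hTDP1, seeded 400/well; qHTS titration format.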
# IL-1B inflam inh = blocks inflammasome-driven IL-1 beta release | AID 743279 | activity change, % at 57.5 µM | 360,000 compounds, 4.7% hits | THP-1 LPS/ATP IL-1B secretion, AlphaLISA, 16 h; active compounds read low; in the data active means activity change below about -50%; inconclusive means mostly about -30% to -49%; further: on the % scale 0 is the no-effect control and ±100 the full control effect
#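 THP-1 cells pretreated 1 hr with compounds (up to 57.5 uM final), then stimulated with LPS (250 ng/mL final) plus ATP (1.25 mM final); secreted IL-1B measured by AlphaLISA after 16 hr, decreased signal indicating inhibition.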
# HepG2 tox = HepG2 cytotoxicity, counter-screen for TGF-b inhibitors; HepG2 CAGA-GFP viability, ATP luminescence, 18 h; Potency, µM (top dose mostly 46.1 µM), without a hit: at the highest dose activity change, negative = cytotoxicity, most hits filed as cytotoxic; 410,000 compounds, 0.76% hits; AID 588856; further: potency means the concentration at half of the fitted maximal effect
#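 CellTiter-Glo luminescence gave cytotoxicity after 18 hours at 37 degrees C. The cells were HepG2 CAGA-GFP in 1% FBS DMEM, stimulated with 500 pg/mL TGF-beta after compound addition. %Activity was normalised to no-cell wells (complete cell-killing) and DMSO (no toxicity), and curves were fitted and classified.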
# TDP1 block = blocks human tyrosyl-DNA phosphodiesterase 1; Q9NUW8; recombinant TDP1, AlphaScreen DNA substrate cleavage; Potency, µM (titrated, usually from 130 µM), for inactives: top-dose activity change, negative = inhibition, usual class: inhibitors; 350,000 compounds, 0.28% hits; further: potency means the concentration at half of the fitted maximal effect; on the % scale 0 is the no-effect control and ±100 the full control effect; nearly all actives have a fitted effect of over 40% in size
# Target sequence (Q9NUW8 whole entry, looked up): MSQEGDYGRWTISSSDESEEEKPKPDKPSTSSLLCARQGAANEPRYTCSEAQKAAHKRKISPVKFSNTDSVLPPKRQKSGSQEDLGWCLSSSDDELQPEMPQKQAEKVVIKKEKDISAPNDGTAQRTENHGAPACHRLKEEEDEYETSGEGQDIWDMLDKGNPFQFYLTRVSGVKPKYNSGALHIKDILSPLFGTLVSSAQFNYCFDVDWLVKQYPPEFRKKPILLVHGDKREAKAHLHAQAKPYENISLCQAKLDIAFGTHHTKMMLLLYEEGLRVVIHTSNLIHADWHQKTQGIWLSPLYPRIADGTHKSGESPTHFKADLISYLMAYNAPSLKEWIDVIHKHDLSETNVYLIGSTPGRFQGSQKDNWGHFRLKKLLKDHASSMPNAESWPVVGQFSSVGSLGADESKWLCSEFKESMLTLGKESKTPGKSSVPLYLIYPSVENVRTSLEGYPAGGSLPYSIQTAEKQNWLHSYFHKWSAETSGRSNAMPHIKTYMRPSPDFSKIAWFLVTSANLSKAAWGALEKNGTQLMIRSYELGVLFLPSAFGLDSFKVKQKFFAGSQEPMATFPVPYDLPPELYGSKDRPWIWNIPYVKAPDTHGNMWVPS
#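 Here, a 5' biotin and 3' phosphotyrosine-FITC DNA oligonucleotide reports Tdp1 activity: intact substrate bridges AlphaScreen beads, while cleavage leaves a 3' phosphate and drops signal. All incubations at room temperature.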
# DT40 TDP1 no CPT = qHTS for Inhibitors of human tyrosyl-DNA phosphodiesterase 1 (TDP1): qHTS in cells in absence of CPT; DT40 Tdp1-/- hTDP1 cells, no CPT, ATP luminescence, 48 h; Potency, µM (top dose mostly 46.2 µM), for inactives: at the top dose activity change, negative = growth inhibition, usual class: inhibitors; 420,000 compounds, 15% hits; AID 686978, 2013; further: potency means the concentration at half of the fitted maximal effect; on the % scale 0 is the no-effect control and ±100 the full control effect; nearly all actives have a fitted effect of over 55% in size
#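 Readout: luminescence from CellTiter-Glo after 30 min in the dark at RT. Cells: DT40 Tdp1-/- with stable hTDP1, 400/well. Exposure: compounds alone, ≥48 hr, 37 °C.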
# * = called active by the depositor; ? = inconclusive; . = no result shown; ! = not confirmed by another sample; [ ] = another dose, or the depositor's remark. Rows were chosen to be rich in hits. Some 19% of all compounds tested hit in one or more screens of this group. Unless noted, the call rests on the fitted dose curve; in most records, active means well fitted curve in the direction sought with a large enough effect; inconclusive means small, poorly fitted or top-dose-only effect, or another doubt; inactive means no such curve, though single readings can be large; an effect the other way counts as inactive or inconclusive.
SMILES,TGFb SMAD3 inh,DT40 TDP1 CPT,IL-1B inflam inh,HepG2 tox,TDP1 block,DT40 TDP1 no CPT
Cc1c(C(=O)Nc2cccc(Cl)c2)oc2ccc(S(=O)(=O)N(C)C3CCCCC3)cc12,?,?,.,2.9%,7.8%,20.6µM*
O=C(COc1ccc(Cl)cc1Cl)N/N=C/C1CC=CCC1 (centres undefined),7.5%,-18.1%,-13.8,5.1%,5.5%,-16.6%
O=C(Nc1ccc(Cl)c(S(=O)(=O)N2CCOCC2)c1)c1ccc2c(c1)OCCO2,?,?,-23.6,-4.8%,-2.5%,?
Cc1n[nH]c(=O)nc1N1CCc2ccccc2C1,-33.8%,-3.5%,3.0,11.9%,6.1%,18.4µM*
CC(=O)Nc1ccc(S(=O)(=O)N2CCCC(C(=O)N3CCN(c4ccccc4)CC3)C2)cc1 (centres undefined),?,23.1µM*,0.0,7.0%,5.9%,20.6µM*
COc1cc(NS(=O)(=O)c2ccc(NC(C)=O)cc2)nc(OC)n1,0.0%,-0.1%,22.2,-24.3%,-2.0%,-6.6%
CC1Nc2ncnc(N3CCN(c4ccccc4)CC3)c2N(Cc2ccc(Br)cc2)C1=O (centres undefined),?,?,?,-19.2%,3.8%,20.6µM*
CCCNC(=O)C1CCC(Cn2c(=O)c3sccc3n(CC(=O)N3CCCC3)c2=O)CC1 (centres undefined),30.1%,-0.4%,.,17.5%,3.2%,3.7%
Cc1c(C(=O)N2CCCCC2)oc2ccc(S(=O)(=O)N3CC(C)CC(C)C3)cc12 (centres undefined),11.2µM*,18.4µM*,?,-30.6%,1.0%,13µM*
O=C(CN1CCN(C(=O)N2CCOCC2)CC1)Nc1ccc(Br)cc1,-4.9%,-6.0%,27.4,-2.8%,5.1%,4.4%
CCN1CCc2nc3sc(C(=O)c4ccc(F)cc4)c(N)c3cc2C1,91.2%,?,.,-48.6%,9.3%,23.1µM*
O=C(Nc1ccccc1)Nc1cccc(Cl)c1,-3.6%,14.1µM*,?,-42.2%,-2.0%,11.2µM*
CN(Cc1nc2ccccc2n1C)S(=O)(=O)c1ccc(Cl)cc1,1.2%,?,-17.8,-82.2%,5.5%,25.9µM*
CC(C)Oc1cccc(C(=O)C2CCCN(C(=O)c3ccccn3)C2)c1 (centres undefined),-17.8%,20.6µM*,36.1,-9.9%,5.5%,10.3µM*
COc1ccccc1C1CN(CC(=O)NCC2OCCc3ccccc32)Cc2ccccc2O1 (centres undefined),.,2.8%[9.04 µM],.,.,.,-15.1%
O=C(Cn1cnc2cc([N+](=O)[O-])ccc2c1=O)Nc1ccc(N2CCOCC2)cc1,-1.9%,-7.2%,45.9,4.7%,5.0%,-17.5%
COC(=O)c1ccc2c(c1O)C(=O)c1ccccc1C2=O,-13.0%,23.1µM*,?,-35.0%,-1.1%,20.6µM*
CCOc1ccc(/C=C/c2nc3ccccc3n2S(=O)(=O)c2cccc(Cl)c2)cc1,30.8%,7.31µM*,.,-35.7%,7.0%,6.51µM*
Cn1c(N2CCN(C(c3ccccc3)c3ccccc3)CC2)nc2ccccc21,?,?,-84.1*,-20.4%,5.2%,18.4µM*
O=C(NC1CC1)c1ccc(Cn2c(SCc3cccc(F)c3)nc3cccnc32)cc1,?,?,.,-23.6%,5.0%,8.2µM*
COC(=O)c1ccc(C(NC(=O)OCc2ccccc2)/C(=C/[C@@H](C)C(=O)NCc2cc(C)on2)c2cccnc2)cc1 (some centres undefined),.,.,.,.,4.5%,.
COc1cccc(CN(C)C(=O)c2ccc(Oc3ccccc3)cc2)c1OC,?,25.9µM*,-8.8,-8.3%,-8.7%,20.6µM*
Cc1ccc2c(CNCc3cccc(Cl)c3)c(C(=O)O)n(Cc3ccc(F)cc3Cl)c2c1,-0.3%,3.26µM*,.,-49.5%,8.5%,3.26µM*
Cc1ccc(Cl)cc1N1CCN(C(=O)c2cccn2-c2nnc(N3CCCCC3)s2)CC1,?,18.4µM*,.,-30.5%,-2.6%,13µM*
O=C(c1ccco1)N1CCC[C@@]2(CCN(Cc3ccccc3)C2)C1,.,-2.2%,.,.,.,-11.2%
SMILES,TGFb SMAD3 inh,DT40 TDP1 CPT,IL-1B inflam inh,HepG2 tox,TDP1 block,DT40 TDP1 no CPT
O=C1C=CN(Cc2ccccc2)C(c2ccccc2)C1 (centres undefined),14.1%,?,-5.1,-27.5%,1.3%,-26.6%
CCOc1ccc(OCCC(=O)OCC(=O)NCc2ccc(Cl)cc2)cc1,-1.5%,9.7%,4.3,5.3%,-6.8%,-4.5%
CCOC(=O)c1c2ccc(OCC(=O)N/N=C/c3ccc(C)cc3)cc2n2ccccc12,-3.3%,?,3.8,0.3%,2.0%,18.4µM*
COc1ccc(C2=Nn3c(nnc3-c3ccccc3C)SC2)cc1OC,.,.,.,.,8.5%,.
Cn1c(=O)c2c(ncn2CCOc2ccc(Br)cc2)n(C)c1=O,-0.5%,?,42.3,-25.0%,0.6%,16.4µM*
CCOc1cc(C(=O)Nc2cccc(-c3nc4ccccc4o3)c2)cc(OCC)c1OCC,0.9%,-0.1%,.,-19.0%,.,?
Cc1ccc(OCCCC(=O)Nc2sc3c(c2C(N)=O)CCC(C)C3)cc1 (centres undefined),0.5%,-8.5%,.,-8.3%,-2.2%[12.3 µM],-27.1%
CC1CCCC(N2CCN(C(=O)c3ccccc3F)CC2)C1 (centres undefined),-0.8%,18.3%,2.0,-33.6%,7.9%,-4.4%
CC(C)NC(=O)Nc1ccc2c(c1)C(=O)N([C@H](C)CO)C[C@@H](C)[C@@H](CN(C)C(=O)NC1CCCCC1)O2,-14.5%,1.0%,-4.0,0.9%,0.8%,-1.8%
O=C(NC(=S)Nc1ccc(CN2CCCCC2)cc1)c1cccc(OCc2ccccc2)c1,?,9.2µM*,0.0,-28.7%,5.5%,11.6µM*
CC(C)=CCC[C@H](C)C[C@@H]1CC2=C(C(=O)OC(C)(C)O2)[C@H](c2ccc(Cl)cc2)O1,?,?,10.5,-26.3%,.,?
CCOc1ccc(Cl)cc1CNCCCSc1nc(C)cc(C)n1,-13.5%,?,?,-22.1%,3.4%,?
O=C(Nc1ccc(NC(=O)c2cccnc2)cc1)c1ccccc1,8.2%,1.7%,2.1,-13.2%,.,-7.8%
O=C(O)c1ccc2[nH]c3c(c2c1)CSCC3,2.6%,-0.9%,-18.0,-0.4%,20µM*,0.6%
CSc1ccccc1NC(=O)CN(C)Cc1ccc(Br)cc1,6.0%,-6.3%,?,7.6%,-0.6%,?

# Compound activity (PubChem)
